APE1 inh: APE1 (human) endonuclease inhibition; recombinant APE1, TAMRA/BHQ-2 abasic DNA cleavage fluorescence; P27695; Potency, µM (doses to about 65.8 µM), most hits filed as inhibitors; 350,000 compounds, 0.35% hits; note: nearly all actives have a fitted effect of over 55% in size
Target sequence (P27695 whole entry, looked up): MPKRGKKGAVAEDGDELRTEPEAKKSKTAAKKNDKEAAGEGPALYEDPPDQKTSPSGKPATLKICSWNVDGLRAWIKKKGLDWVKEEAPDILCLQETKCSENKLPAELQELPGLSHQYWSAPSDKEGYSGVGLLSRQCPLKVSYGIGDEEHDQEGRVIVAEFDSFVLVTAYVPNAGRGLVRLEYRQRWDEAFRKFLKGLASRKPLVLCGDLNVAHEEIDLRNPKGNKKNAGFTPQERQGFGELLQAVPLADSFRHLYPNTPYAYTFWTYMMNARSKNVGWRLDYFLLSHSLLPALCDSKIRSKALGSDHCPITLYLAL
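Enzyme (0.75 nM final) and test compound are incubated 15 min at room temperature before adding 50 nM quenched THF abasic-site duplex. Cleavage dequenches TAMRA, followed at 525/598 nm over three reads one minute apart.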
FEN1 inh: inhibitors of human flap endonuclease 1; P39748; Recombinant FEN1 flap cleavage, fluorescence, 15 min; Potency, µM (titrated, usually from 114 µM), most hits filed as inhibitors; 390,000 compounds, 0.35% hits; note: nearly all actives have a fitted effect of over 65% in size
Target sequence (P39748 whole entry, looked up): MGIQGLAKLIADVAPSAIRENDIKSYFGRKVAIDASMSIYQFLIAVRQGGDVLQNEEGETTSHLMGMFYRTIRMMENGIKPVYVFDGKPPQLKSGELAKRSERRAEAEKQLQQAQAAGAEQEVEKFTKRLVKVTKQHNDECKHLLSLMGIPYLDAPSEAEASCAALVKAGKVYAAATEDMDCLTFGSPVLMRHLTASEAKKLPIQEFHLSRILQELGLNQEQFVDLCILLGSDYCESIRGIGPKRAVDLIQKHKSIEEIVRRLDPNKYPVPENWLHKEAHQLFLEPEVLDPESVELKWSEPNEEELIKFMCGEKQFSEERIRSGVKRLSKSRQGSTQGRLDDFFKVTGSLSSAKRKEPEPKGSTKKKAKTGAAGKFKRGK
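Enzyme 10 nM, 15 min RT preincubation with compound; start with substrate 50 nM final; reads at 0 and 15 min; qHTS titration, four-parameter Hill fit.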
RECQ1 inh-1: RECQ1 (human) helicase inhibition; RECQ1 DNA unwinding, red fluorescence kinetic read; P46063; AID 2549; 240,000 compounds, 0.54% hits; Potency, µM (titrated, usually from 57.3 µM), actives largely listed as inhibitors; note: nearly all actives have a fitted effect of over 30% in size
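50 nM RECQ1T1 preincubated 15 min with compound in Tris pH 8.0 buffer with MgCl2, DTT, Tween-20 and 2.5 ug/ml poly(dI-dC); started with 200 nM TAMRA/BHQ-2 forked duplex and 2 mM ATP. Unwinding read as fluorescence (525/598 nm), two reads 2 h apart.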
Tb PGK inh: T. brucei PGK inhibition. PGK/GAPDH coupled, Kinase-Glo luminescence, 60 min. 380,000 compounds, 0.043% hits. Potency, µM (titrated, usually from 57.5 µM), usual class: inhibitors. P07378. AID 602233; note: nearly all actives have a fitted effect of over 60% in size
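Recombinant glycosomal PGK reaction used 1,3-bisphosphoglycerate generated in-well by GAPDH (100nM final) in 100mM TEA pH 7.6, 5mM MgCl2, 0.01% Tween-20. After 60 minutes at room temperature, ATP was read by Kinase-Glo Plus luminescence end-point.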
BLM inh: Bloom syndrome helicase (human) inhibition. P54132. recombinant BLM DNA unwinding, fluorescence dequenching. Potency, µM (top dose mostly 56.1 µM), most hits filed as inhibitors. 350,000 compounds, 0.2% hits. AID 2528; note: nearly all actives have a fitted effect of over 35% in size
RECQ1 inh conf: confirmation of human RECQ1 helicase inhibitors | shares compounds with RECQ1 inh-1 | RECQ1 helicase DNA unwinding, fluorescence | Potency, µM (highest dose often 229 µM), usual class: inhibitors | 610 compounds, 28% hits; note: nearly all actives have a fitted effect of over 45% in size
RECQ1 ADP FP: counter-screen for RECQ1 inhibitors: ADP displacement; 530 compounds, 27% hits; shares compounds with RECQ1 inh-1; ADP fluorescence polarization displacement counterscreen; Potency, µM (doses to about 228 µM), hits mostly inhibitors; note: nearly all actives have a fitted effect of over 45% in size
RECQ1 inh-2: RECQ1 helicase inhibition confirmed, round 2; shares compounds with RECQ1 inh-1; recombinant RECQ1 DNA unwinding, red fluorescence; Potency, µM (series often up to 119 µM), actives largely listed as inhibitors; 1,100 compounds, 15% hits; AID 504841; note: nearly all actives have a fitted effect of over 50% in size
Each line names hits and unclear results; the compound was inactive in the other large screens (follow-up assays come after a bar, where shown). Most compounds without a hit are left out; they make up all but 0.74% or so of the library. Calls come from the whole dose curve; as a rule, active = well fitted curve in the direction sought with a large enough effect; inconclusive = small, poorly fitted or top-dose-only effect, or another doubt; inactive = no such curve, though single readings can be large; an effect the other way counts as inactive or inconclusive.

Cc1ccc(/C=C/C(=O)Nc2nc3ccccc3[nH]2)cc1	none
Cc1ccc(C)c(-c2nc3ccc(N)cc3[nH]2)c1	RECQ1 inh-1 inconclusive | RECQ1 inh conf inactive | RECQ1 ADP FP inconclusive
Cc1ccc(S(=O)(=O)N(CC(=O)Nc2cccc(N(C)S(C)(=O)=O)c2)c2ccc(Cl)c(Cl)c2)cc1	RECQ1 inh-1 7.1µM | RECQ1 inh conf inconclusive | RECQ1 ADP FP inactive | RECQ1 inh-2 inactive
O=C(O)CCN1C(=O)/C(=C/c2ccc(-c3nc4ccccc4s3)o2)SC1=S	none
N#C/C(=C\c1ccc(-c2ccc(C(=O)O)cc2)o1)c1nc2ccccc2[nH]1	APE1 inh inconclusive, FEN1 inh 45µM, RECQ1 inh-1 inconclusive | RECQ1 inh-2 inconclusive
O=C(O)c1cccc2c1C(=O)c1ccccc1C2=O	none
COCC(=O)N(Cc1nc2ccccc2c(=O)[nH]1)Cc1cccs1	none
Cc1ccc(/C=C/C(=O)c2nc3ccccc3[nH]2)cc1	RECQ1 inh-1 10µM | RECQ1 inh conf inactive | RECQ1 ADP FP inactive | RECQ1 inh-2 inactive
CCc1nc(Nc2ccc(N3CCN(C(C)=O)CC3)cc2)c2oc3ccccc3c2n1	APE1 inh inconclusive, RECQ1 inh-1 inconclusive | RECQ1 inh-2 inactive
O=C1c2ccccc2C(=O)c2c(O)ccc(O)c21	none (no result: FEN1 inh, Tb PGK inh)
Cc1ccc(S(=O)(=O)N2CCc3ccccc3C2CN2C(=O)c3ccccc3C2=O)cc1 (stereo not given)	RECQ1 inh-1 32µM | RECQ1 inh-2 inactive
c1cc(-c2noc(CCC3CCCC3)n2)ccn1	RECQ1 inh-1 inconclusive | RECQ1 inh-2 inactive
COCCn1c(N)c(C(=O)NCc2cccs2)c2nc3ccccc3nc21	APE1 inh inconclusive, FEN1 inh inconclusive, RECQ1 inh-1 inconclusive | RECQ1 inh-2 inactive
O=C(O)c1[nH]c2ccccc2c1CC(=O)N1CCOCC1	none
O=[N+]([O-])c1ccc(-c2c(O)c3ccccc3c3nc4ccccc4nc23)cc1	RECQ1 inh-1 25µM | RECQ1 inh conf inactive | RECQ1 ADP FP inconclusive
CC1CC(C)CN(CCOc2cccc(Cl)c2Cl)C1 (stereo not given)	none
O=C(CC(C(=O)O)P(=O)(c1ccccc1)c1ccccc1)c1ccc(Br)cc1 (stereo not given)	none | RECQ1 inh conf inactive | RECQ1 ADP FP inactive
Cc1cc(=O)[nH]c2ccccc12	none
Cc1ccc(-n2nc(C)c3c2OC(N)=C(C#N)C3c2ccoc2)cc1 (stereo not given)	APE1 inh inconclusive, RECQ1 inh-1 inconclusive | RECQ1 inh-2 inactive
C/C(=N/NC(=O)c1ccco1)c1cccc(NC(=O)c2ccc(C)o2)c1	none
C=CC[C@@H]1C=C[C@H](O/N=C/c2ccc(C(=O)N3[C@H](c4ccc(C)cc4)[C@@H](C)CC[C@H]3C(=O)OC)cc2)[C@@H](CO)O1	RECQ1 inh-1 inconclusive (no result: FEN1 inh, Tb PGK inh) | RECQ1 inh-2 inactive
Cc1cc(Cl)c(C)c(S(=O)(=O)N2CCN(C(=O)C3CCCO3)CC2)c1Cl (stereo not given)	none (no result: RECQ1 inh-1, BLM inh)
Cc1cc(C(=O)Nc2ccc3ccccc3c2)oc1C	none (no result: RECQ1 inh-1)
O=[N+]([O-])c1cnc2ccccn12	none
OC[C@@H]1O[C@H](OC2[C@@H](O)[C@@H](O)C(O)O[C@@H]2CO)[C@H](O)[C@@H](O)[C@@H]1OC1O[C@H](CO)[C@@H](O)[C@H](O)[C@@H]1O (stereo not given in full)	none (no result: FEN1 inh, Tb PGK inh)
Cn1c(=O)c2c(nc(NCc3ccc4c(c3)OCO4)n2Cc2ccccc2F)n(C)c1=O	none
COc1cc(C(C)=O)ccc1COc1ccc(C(=O)OCC(=O)NC2CCS(=O)(=O)C2)cc1OC (stereo not given)	RECQ1 inh-1 32µM | RECQ1 inh-2 inactive
Cc1cc(O)c2c(c1O)C(=O)c1c(O)cc(C)c(O)c1C2=O	APE1 inh inconclusive (no result: FEN1 inh, Tb PGK inh)
O=C(CNS(=O)(=O)c1c(Cl)cccc1Cl)OCC(=O)c1ccc[nH]1	RECQ1 inh-1 inconclusive | RECQ1 inh-2 inactive
CC(=O)NCCOc1nc(N2CCCCC2)nc(N2CCCCC2)n1	none
Cc1ccc(NC(=S)NC(=O)c2cccs2)cc1F	none (no result: RECQ1 inh-1, BLM inh)
Clc1ccc(C2=NCCN2)cc1	RECQ1 inh-1 inconclusive | RECQ1 inh-2 inactive
COc1ccc(Nc2nc(N3CCOCC3)nc(N3CCOCC3)n2)cc1	none (no result: RECQ1 inh-1)
O=C(Nc1ccc(N2CCCC2)cc1)c1ccc(Br)o1	none (no result: Tb PGK inh)
Cc1nn(Cc2ccc(Cl)c(Cl)c2)c(C)c1NC(=O)c1sc2ccccc2c1Cl	none
N#C/C(=C\c1ccc(C(=O)O)cc1)c1nc2sc3c(c2c(=O)[nH]1)CCCC3	APE1 inh inconclusive, FEN1 inh inconclusive, RECQ1 inh-1 25µM, Tb PGK inh inconclusive, BLM inh inconclusive | RECQ1 inh-2 inconclusive
COCCn1c(N)c(C(=O)NCC2CCCO2)c2nc3ccccc3nc21 (stereo not given)	APE1 inh inconclusive, RECQ1 inh-1 inconclusive, BLM inh inconclusive | RECQ1 inh-2 inactive
CC(C)c1ccc(Nc2nc(Nc3ccc(Cl)cc3)nc(N3CCOCC3)n2)cc1	none (no result: APE1 inh, RECQ1 inh-1, Tb PGK inh, BLM inh) | RECQ1 inh conf inactive
NC(=O)N/N=C/c1sc(N2CCCCC2)nc1-c1cccs1	none (no result: APE1 inh, RECQ1 inh-1, BLM inh)
O=C(c1cccc(F)c1)N1CCC(N2CCCCCC2)CC1	none
O=C1c2ccccc2C(=O)c2c(NCCCN(CCO)CCO)cccc21	APE1 inh inconclusive, FEN1 inh 20µM, RECQ1 inh-1 20µM, BLM inh 16µM | RECQ1 inh-2 18µM
CC(C)(C)CC(=O)OCC(=O)Nc1cc(C(C)(C)C)nn1-c1ccccc1	none
COCCn1c(=NC(=O)c2ccc(S(=O)(=O)N3CCc4ccccc4C3)cc2)sc2cc(OC)ccc21	none | RECQ1 inh conf inactive | RECQ1 ADP FP inactive
O=C(c1ccc(Nc2nccc(-c3cc4ccccc4s3)n2)cc1)N1CCC(N2CCCC2)CC1	RECQ1 inh-1 inconclusive, BLM inh inconclusive (no result: FEN1 inh, Tb PGK inh) | RECQ1 inh-2 25µM
CCOC(=O)C1=C(N)n2c(s/c(=C\c3ccco3)c2=O)=C(C(=O)OC(C)C)C1c1ccco1 (stereo not given)	APE1 inh inconclusive, RECQ1 inh-1 32µM | RECQ1 inh-2 inactive
COc1ccc(Nc2ccc(OC)cc2)cc1	RECQ1 inh-1 5.6µM | RECQ1 inh conf inconclusive | RECQ1 ADP FP 20µM | RECQ1 inh-2 inactive
O=C(NCc1ccc2c(c1)OCO2)C1CCCN(S(=O)(=O)c2cccnc2)C1 (stereo not given)	RECQ1 inh-1 inconclusive | RECQ1 inh-2 inactive
